From the emibetuzumab library of Makowski et al. (2022)
Some of the results follow. The true hit rate is not given.

B1: VH:VL chains; a variant is named by its letters at X, in order (parent)
chain 1: QVQLVQSGAEVKKPGASVKVSCKASGYTFTDYXMHWVRQAPGQGLEWMGXVNPNXXXTTYNQKFEGRVTMTTDTSTSTAYMELRSLRSDDTAVYYCARXNXLDXWGQGTTVTVSS
chain 2: DIQMTQSPSSLSASVGDRVTITCSVSSSVSSIYLHWYQQKPGKAPKLLIYSTSNLASGVPSRFSGSGSGTDFTLTISSLQPEDFATYYCQVYSGYPLTFGGGTKVEIK

Variants of: B1
Test: yeast display scFab, FACS + sequencing
Conditions: with MET
How it was run: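 For FACS, yeast displaying a heavy-chain CDR mutant scFab library were labelled with 1 nM HGFR-Fc and anti-Myc (PBSB, 1% milk, 3 h, room temperature), and the top 50% antigen-positive cells were gated. Input and round-3 sorted populations were deep sequenced in two replicates. The binding call was positive for sequences occurring in both antigen-positive samples and negative for sequences occurring only in input.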

Variant	antigen binding call
FRGRGSAV	binds
FRARGSWV	binds
FRGRDVAV	no binding
FRGRGSVV	binds
FRGRGSWV	binds
FTKAASWV	no binding
DAGTGAGD	no binding
SETTDDAV	no binding
SEARSSLV	no binding
FRRGGASA	binds
DRRGDSSA	no binding
DRREDSSA	no binding
YRRKGSSA	binds
YRRGSSSA	binds
YAEESSSA	no binding
YRRGDSSA	binds
FARGGYVA	no binding
VAAKSAAA chain 1 R38K	no binding
ATGGDDWF	no binding
VEGGGDWS	no binding
SEARNAGD	no binding
VKGRADWA	no binding
VTGGSDVY	no binding
FAEGDDSA	no binding
FATEGASA	binds

Variant	antigen binding call
FRGKDASA	binds
FRGRDFSA	no binding
DARGGSSA	no binding
YRRGGSSA	binds
FEETDASA	no binding
YRRGGASA	binds
FAGGGDGA	no binding
STGGDDVY	no binding
VAGTGDWD	no binding
DTGKDAGD	no binding
SETGGDVA	no binding
SEARSAVS	no binding
SEEASSSA	no binding
YRRRDSSA	binds
DRGRDSSA	no binding
YTGTSSSA	no binding
YRRGGSVA	binds
VTGGDDVY	no binding
YTGGDDVV	no binding
FRGGGSSA	binds
YEGGGSSA	no binding
FRGRGSSA	binds
FKGEGSSA	no binding
DTGRADWA	no binding
DTREGDVD	no binding

Variant	antigen binding call
YKRGDASS	binds
DGRGDALS	no binding
YKRGDDSS	no binding
YKRGDSSS	binds
VGTKGDAA	no binding
DEGGGSSA	no binding
FRGTGSWA	no binding
FRGGGSAA	binds
DATGGAVA	no binding
FRGRDDWA	no binding
FRGGGAVA	binds
FRGGGSWA	binds
FRTGGAVA	binds
STGTSDVF	no binding
DAKEGDGV	no binding
FRTRDSSS	binds
FAEGASSS	no binding
FRGGSSAA	binds
DRGGSSAA	no binding
FRTRDSAA	binds
AARADSLS	no binding
FRGRDDVF	no binding
FRGRDAVD	binds
FRGRDFAD	no binding
FRGRDAVF	binds

Variant	antigen binding call
FRGRDYGF	no binding
FRGRAAVD	binds
FRGRDYGD	no binding
DRGRDDVF	no binding
FRGRDSSF	binds
SAEKDDGS	no binding
DARGGAGA	no binding
VGEKGDGV	no binding
SEKEGDAA	no binding
FRGRGFVA	no binding
YRGRGFVA	binds
SRGRGFVA	no binding
YRGRGFLV	binds
YRGKGFVV	binds
YRGKGFVA	binds
VTTKSAVA	no binding
DRRKAFSA	no binding
VEEEGDAA	no binding
VAGGDDVA	no binding
VEGTGDWD	no binding
VRGKAFVV	no binding
YRGKGYVV	binds
VATKGFVV	no binding
YRGRGFVV	binds
VRARGFVV	binds

Variant	antigen binding call
VRGRGFVV	binds
VRAGADVV	no binding
FEKEADAF	no binding
ATTGSASF	no binding
DAETAAAA	no binding
SRGRGAWS	binds
SRGRGAVS	binds
STGTGSGA	no binding
SRGRGVGA	no binding
DAGRGAVS	no binding
SRGRDAWA	no binding
SRGRGAWA	binds
SRGRGSGA	binds
VETGNDLV	no binding
STGTGYVF	no binding
AAKEGALV	no binding
AKGRADVY	no binding
YARETAGV	no binding
DRAGDDGD	no binding
DRGRDDVD	no binding
YRRGDDGD	binds
YTEGDDGD	no binding
YKRGDDLV	no binding
YRGRDDGD	binds
VRGRDDGV	no binding

Variant	antigen binding call
YKRGDDGD	binds
DRRGDDGA	no binding
AEGGTDVV	no binding
SREAADAV	no binding
VKATAVAV	no binding
VKERGDAV	no binding
VEGGGSGV	no binding
VKARGSGV	binds
VKGRADGV	no binding
VKEGGAVV	no binding
VKTGGSWV	no binding
VKTGGAVV	binds
VKARGAGS	binds
VKAGGAGS chain 1 G44D	no binding
VAARGFGS	no binding
VKGRSDGV	binds
VGARNSGV	no binding
SKGRSDGV	no binding
SEGTGSSV	no binding
DGGKNAGV	no binding
DTGTGDAA	no binding
YKGEGDGV	no binding
VKGESAGV	no binding
YKTKSDGV	no binding
YKTGDDGV	no binding

Variant	antigen binding call
YKARGAGV	binds
YEKETAGV	no binding
DKAGGAGV	no binding
YKTGGAGV	binds
YKTGGDGV	no binding
VKARSAGV	no binding
VKARGAGV	binds
YKKRGAGV	binds
FEAESYGV	no binding
FKAGSSGV	no binding
FKARGSGV	binds
FKATTSGA	no binding
VAGTDAGA	no binding
YRRGSFAA	binds
YRRRGYAA	binds
SREGGFAA	no binding
YRRRGVAA	binds
SRKGGDAA	no binding
YRRRGDAA	binds
VGGGASGV	no binding
FTGRAYGF	no binding
VAGRSDLV chain 1 R67H	no binding
DAKEGAGD	no binding
VTGEDDWD	no binding
VGGGNAGD	no binding

Variant	antigen binding call
YREGGFAA	no binding
YRRRGFAA	binds
YRRRGYVA	binds
YRRRGAVA	binds
YRRRGAAA	binds
VRAGADVY	no binding
YGETGDSV	no binding
FTETGFGA	no binding
YRRRGFVA	binds
FRERGSAD	binds
YRERGAAD	binds
VRERGSAD	binds
YRERGSAD	binds
YRERDSAD	no binding
YAEGDAAD	no binding
VEGTSDVV	no binding
DTTGSAVA	no binding
VKGGGYGA	no binding
YKGGSAGA	binds
VKGGGFGA	no binding
YKGGGAGA	binds
YKGGGYGA	binds
FKGGGFGA	no binding
YTGATAGA	no binding
YEGGGDGA	no binding

Variant	antigen binding call
YKGEADGA	no binding
YRRRGSGF	binds
YRRRGAWF	binds
YRTRGSGF	binds
YRRRGAGF	binds
FTKASYVY	no binding
VEARGDWV	no binding
STRKSYAA	no binding
STKAASWV	no binding
YRERGAAA	binds
FTGGDALA	binds
FRERGYGA	no binding
FRERGDGA	no binding
YRERGALA	binds
STGTGALA	no binding
FRERGALA	binds
YRERNAAA	no binding
VTGGDALA	no binding
